The list is not random: actives were taken first. Their share in the collection is about 9.9%.
KB-V1 cytotox – qHTS assay for MDR1-selective chemotherapeutics: Primary screen using the drug-selected MDR subline cells KB-V1; KB-V1 MDR cells viability, CellTiter-Glo, 72 h; Potency, µM (titrated, usually from 46.1 µM), hits mostly cytotoxic; actives 3.4% (n = 400,000); AID 1347076, 2019; further: potency means the concentration at half of the fitted maximal effect; on the % scale 0 is the no-effect control and ±100 the full control effect; nearly all actives have a fitted effect of over 60% in size
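Readout: CellTiter-Glo luminescence, 10 min after addition. Cells: KB-V1 MDR subline, 72 h at 37 degrees C with compound. Analysis: corrected, normalized data fitted to concentration-effect curves.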
MCF10A rerep – A quantitative high throughput screen for small molecules that induce DNA re-replication in MCF 10a normal breast cells; MCF 10A DNA re-replication, Hoechst nuclear intensity, 48 h; Potency, µM (top dose mostly 46.1 µM), inactives show at the highest dose activity, positive = re-replication, usual class: activators; actives 2.9% (n = 350,000); AID 624296, 2012; further: potency means the concentration at half of the fitted maximal effect; % of control where 0% means no effect; nearly all actives have a fitted effect of over 50% in size
SW480 rerep – A quantitative high throughput screen for small molecules that induce DNA re-replication in SW480 colon adenocarcinoma cells. SW480 DNA re-replication, Hoechst DNA content imaging, 48 h. Potency, µM (series often up to 46.1 µM), without a hit: at the top dose re-replication activation, most hits filed as activators. actives 1.8% (n = 340,000). AID 624297, 2012; further: potency means the concentration at half of the fitted maximal effect; % of control where 0% means no effect; nearly all actives have a fitted effect of over 55% in size
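Per well, 250 cells were exposed to pinned compound for 48 hr. Nuclear DNA was visualised with Hoechst (40 min, 37 C) and total object intensity recorded by fluorescence scanning.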
IL1B secr inh – qHTS for Inhibitors of Inflammasome Signaling: IL-1-beta AlphaLISA Primary Screen | THP-1 LPS/ATP IL-1B secretion, AlphaLISA, 16 h; active compounds read low | activity change, % at 57.5 µM | actives 4.7% (n = 360,000) | AID 743279, 2014; in the data active means activity change below about -50%; inconclusive means mostly about -30% to -49%; further: on the % scale 0 is the no-effect control and ±100 the full control effect
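THP-1 cells pretreated 1 hr with compounds (up to 57.5 uM final), then stimulated with LPS (250 ng/mL final) plus ATP (1.25 mM final); secreted IL-1B measured by AlphaLISA after 16 hr, decreased signal indicating inhibition.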
KB-3-1 tox – qHTS assay for MDR1-selective chemotherapeutics: Primary screen using the parental adenocarcinoma cell KB-3-1; Potency, µM (doses to about 46.1 µM), actives largely listed as cytotoxic; AID 1347075, 2019; KB-3-1 viability, CellTiter-Glo ATP luminescence, 72 h; actives 1.4% (n = 400,000); further: potency means the concentration at half of the fitted maximal effect; on the % scale 0 is the no-effect control and ±100 the full control effect; nearly all actives have a fitted effect of over 60% in size
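KB-3-1 cells, DMEM (no phenol red) + 10% FBS; compound by pin transfer, 72 h, 37 °C. Readout: CellTiter-Glo luminescence after 10 min. Data normalized, curve-fitted.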
Active calls of the source: *; i = inactive; u = inconclusive; x = no result shown. Unless noted, the call rests on the fitted dose curve; in most records, active means well fitted curve in the direction sought with a large enough effect; inconclusive means small, poorly fitted or top-dose-only effect, or another doubt; inactive means no such curve, though single readings can be large; an effect the other way counts as inactive or inconclusive.

SMILES	KB-V1 cytotox	MCF10A rerep	SW480 rerep	IL1B secr inh	KB-3-1 tox
CC(C)OCCCN1CC(=O)N2C(c3ccccc3)c3[nH]c4ccccc4c3C[C@H]2C1=O (stereo partly drawn)	i	2.9%	12.5%	-62.4*	i
Cc1nc2c(c(C)c1CCC(=O)Nc1cccc(C(F)(F)F)c1)c(=O)n(C)c(=O)n2C	i	x	x	x	i
Cc1cccc(OCC(=O)NNC(=O)c2ccc3nc[nH]c3c2)c1	i	-2.4%	-10.6%	0.7	i
O=C(Nc1ccc([N+](=O)[O-])cc1)N1CCCCCC1	u	0.1%	-2.5%	-0.6	i
Cc1ccc(C(=O)Nc2sc3c(c2C(=O)O)CCCC3)o1	u	0.1%	3.5%	u	u
O=C(Cc1ccccc1)Nc1ccc2[nH]ncc2c1	i	-2.5%	-11.4%	-58.4*	i
Cc1nc(SCC(=O)Nc2ccccc2)c2oc3ccccc3c2n1	i	11.6µM*	-6.7%	3.3	i
COc1ccc(-c2sc3ccccc3c2/C=C/c2ccc(N)cc2)cc1	i	u	-2.7%	21.4	i
Cc1cccc(NC(=O)C2CCN(S(=O)(=O)c3ccc(F)cc3)CC2)c1C	u	x	x	x	i
CC(C)CCN1C(=O)CSCC1(C)C(=O)Nc1ccc2c(c1)OCCO2 (stereo not drawn)	i	x	x	-6.7	i
Cc1ccc(C(c2nnnn2Cc2cccs2)N2CCN(Cc3ccc4c(c3)OCO4)CC2)cc1 (stereo not drawn)	i	-7.4%	u	-63.8*	u
COc1cc(SC)ccc1C(=O)Nc1cccc(C)n1	i	u	-1.4%	-69.7*	i
CN(C)c1cccc(C(=O)OCC(=O)N2CCc3ccccc3C2)c1	i	-6.5%	1.0%	26.9	i
O=C(Nc1cc(C(F)(F)F)ccc1Cl)C(NCc1ccccc1)c1ccccc1 (stereo not drawn)	20.6µM*	u	u	7.3	i
CC(C)Oc1ccc(CN2CCCC(CO)(Cc3ccccc3)C2)cc1CO (stereo not drawn)	i	17.6%	1.9%	-53.7*	i
COC(=O)c1cc(S(=O)(=O)NCc2ccccc2)c[nH]1	i	-7.6%	-18.8%	-4.8	i
Cc1cccc(Nc2nc(N)c([N+](=O)[O-])c(NCc3ccccc3)n2)c1	18.4µM*	18.4µM*	u	x	i
Cc1[nH]c2ccccc2c1C(=O)/C=C/c1ccccc1Cl	u	u	18.5%	-105.2*	i
O=C(CN(Cc1ccccc1)C1=NCCS1)c1ccccc1	18.4µM*	0.6%	1.8%	-6.7	i
CC(C)NC(=S)NC(=O)c1ccc(-c2ccccc2)cc1	u	u	u	-56.9*	u
CCN1Cc2c(/C=C/c3ccccc3)nc3ccc(OC)cc3c2N(c2cccc(Cl)c2)C1	i	25.9µM*	27.6%	-84.4*	u
CC(C)(CO)NCc1cc(Br)ccc1OCc1ccccc1	i	28.1%	u	-65.9*	i
O=C(Cn1nnc(-c2cccc(C(F)(F)F)c2)n1)NCc1ccc(F)cc1	u	x	x	x	i
O=C(CCc1ccc(F)c(F)c1)NC1CCCN(Cc2ccc(Cl)cc2)C1 (stereo not drawn)	i	-2.1%	-2.2%	-78.4*	i
Cc1cccc(OCc2occc2C(=O)Nc2cccc(-n3cnnn3)c2)c1	i	0.6%	-0.6%	58.4	i
SMILES	KB-V1 cytotox	MCF10A rerep	SW480 rerep	IL1B secr inh	KB-3-1 tox
C(=C\c1ccnc2ccccc12)/c1cccs1	u	x	x	x	i
Cc1ccc(C2CC(c3ccccc3)=NN2C(=S)Nc2ccccc2)o1 (stereo not drawn)	5.17µM*	5.17µM*	11.6µM*	-8.7	5.8µM*
O=C(COC(=O)c1ccccc1C(=O)c1ccccc1)Nc1ccc(SC(F)F)cc1	i	9.5%	-1.0%	-76.8*	i
CCC/C(O)=C1\C(=O)CCCC1=NCCc1c(C)[nH]c2ccc(OC)cc12	u	7.9%	6.3%	-3.6	i
COc1ccc(C(C(=O)NC2CCCCC2)N(C(=O)CCl)c2ccc(OC)cc2)cc1 (stereo not drawn)	3.66µM*	18.4µM*	u	-89.9*	5.8µM*
Cc1cc(C)c(S(=O)(=O)Nc2ccc3c4c(cccc24)CC3)c(C)c1	1.3µM*	0.366µM*	u	9.8	0.731µM*
CCc1ccccc1-n1c2c(cc(-c3nc(-c4ccc(Cl)cc4)cs3)c1=O)C(=O)CC(C)(C)C2	i	x	x	x	i
Cc1nc2sc(C(=O)Nc3ccccc3Cc3ccccc3)c(C)c2c(=O)[nH]1	u	5.8µM*	-7.2%	52.1	i
O=C(O)c1cc(O)c2c(c1)[C@H]([C@H]1c3cc(C(=O)O)cc(O)c3C(=O)c3c(O[C@@H]4OC(CO)C(O)C(O)C4O)cccc31)c1cccc(O[C@@H]3OC(CO)C(O)C(O)C3O)c1C2=O (stereo partly drawn)	x	-6.9%	-2.6%	x	x
CC(C)CNC(=O)c1ccccc1NC(=O)c1ccc(CSc2ccccc2)cc1	13µM*	u	17.7%	-3.0	i
CCCCc1nc2ccccc2c(=O)n1NC(=O)c1c(O)c2ccccc2n(C)c1=O	u	9.1%	u	-10.1	13µM*
CCCCNC(=O)C1(C)CCN1C(=O)c1ccccc1Br (stereo not drawn)	i	x	x	u	i
CCN(CC)C(=O)N1c2ccccc2C=Cc2ccccc21	u	u	6.9%	-0.2	3.66µM*
Cc1nc(SCC(=O)NC(C)c2ccccc2)c2oc3ccccc3c2n1 (stereo not drawn)	5.17µM*	u	0.8%	0.0	i
Cc1ccc(NC(=O)CCNC(=O)c2ccc(Br)cc2)cc1S(=O)(=O)N1CCOCC1	i	2.4%	1.2%	-16.1	i
COc1ccccc1C(CNC(=O)c1cccc(S(=O)(=O)N2CCCc3ccccc32)c1)N(C)C (stereo not drawn)	5.8µM*	24.7%	5.1%	u	i
COc1ccc(N2CCN(C(=O)c3cc4c(-c5ccccc5F)nn(C)c4s3)CC2)cc1	i	x	x	x	i
CSc1ccc(/C=c2\s/c(=C\C(=O)C(C)(C)C)n(CC(=O)NCCC3=CCCCC3)c2=O)cc1	i	u	2.5%	u	i
CCCCn1c(NC(=O)c2ccccc2)c(C#N)c2nc3ccccc3nc21	5.17µM*	0.7%	-1.5%	-22.7	u
